From PubChem BioAssay (NCI)
Compounds without any hit were thinned out: in the full panel of roughly 79,000, 15% have a hit. Cut-off read from the data, not from the text of the source: active = growth inhibition above about 70%; inactive = the rest.

Tests used:
[1] = NCI Yeast Anticancer Drug Screen. Data for the rad50 strain (AID 155);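 note: 0% = growth of vehicle-only cultures of the same strain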; conditions: S. cerevisiae rad50 strain growth inhibition; at 50.0 µM; stronger effect = higher value
Outline: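 Readout: growth inhibition relative to vehicle-treated cultures. Compound exposure was carried out in a genetically defined yeast strain deficient in DNA damage repair.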

[2] = NCI Yeast Anticancer Drug Screen. Data for the mec2-1 strain (AID 157); conditions: S. cerevisiae mec2-1 strain, at 50.0 µM, stronger effect = higher value
Outline: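 Compounds were applied to mec2-1 yeast cells. Their growth was then compared with that of vehicle-treated cultures to give growth inhibition.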

[3] = NCI Yeast Anticancer Drug Screen. Data for the sgs1 mgt1 strain (AID 161);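 note: 0% = growth of cultures given vehicle only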; conditions: S. cerevisiae sgs1 mgt1 strain, at 50.0 µM, stronger effect = higher value
Outline: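 Compounds are added to genetically altered yeast, and growth is compared with cultures given vehicle alone to give percent inhibition.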

[4] = NCI Yeast Anticancer Drug Screen. Data for the cln2 rad14 strain (AID 165);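 note: 0% = growth equal to vehicle treated cultures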; conditions: S. cerevisiae cln2 rad14 strain, at 50.0 µM, stronger effect = higher value
Outline: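 Strain: cln2 rad14 yeast, altered in cell cycle control and DNA damage repair. Read-out: growth inhibition vs vehicle.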

[5] = NCI Yeast Anticancer Drug Screen. Data for the bub3 strain (AID 167); conditions: S. cerevisiae bub3 mutant strain, at 50.0 µM, stronger effect = higher value
Outline: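 Readout: yeast growth inhibition, expressed relative to vehicle-only wells. The test organism is a mutant strain from a panel with lesions in DNA repair or checkpoint genes.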

[6] = NCI Yeast Anticancer Drug Screen. Data for the mlh1 rad18 strain (AID 175); conditions: S. cerevisiae mlh1 rad18 strain growth inhibition; at 50.0 µM; stronger effect = higher value
Outline: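 A repair-deficient yeast strain is exposed to test compound, and growth is scored relative to vehicle-treated controls.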

Measured: growth inhibition

Cc1cccc(/C=C/c2cccc[n+]2[O-])[n+]1[O-]
inactive: [1] 3.1% | [2] -11.2% | [3] -19.9% | [4] -31.8% | [5] -0.2% | [6] -5.25%

Cc1nc(N)nc(-c2ccccc2)c1N=Nc1ccccc1Br
inactive: [1] 5.55% | [2] 0.15% | [3] 4.4% | [4] -6.95% | [5] -0.85% | [6] 11.8%

c1ccc(-c2nc3cc4ccccc4cc3nc2-c2ccccc2)cc1
inactive: [1] -17.4% | [2] -12.6% | [3] -4.9% | [4] -35.6% | [5] -25.9% | [6] -18.6%

COc1cc2c[n+]3c4c(cccc4c2cc1OC)CC3
inactive: [1] 5.75% | [2] 0.55% | [3] 1.15% | [4] -2.7% | [5] 3.2% | [6] -13.7%

O=[N+]([O-])c1cc(Br)cc2c1[nH]c1nc3ccc(C(F)(F)F)cc3nc12
inactive: [1] 45.5% | [2] -17.9% | [3] 8.1% | [4] 17.4% | [5] -2.2% | [6] -3.55%

O=C(OC1CC2CCC1C2)c1cc([N+](=O)[O-])cc([N+](=O)[O-])c1 (configuration not stated)
inactive: [1] 8.55% | [2] -1.4% | [3] -9% | [4] -20.4% | [5] -3.7% | [6] -3%

CC(C)=CCNc1nc(Cl)nc2nc[nH]c12
inactive: [1] -28.1% | [2] -8% | [3] -59% | [4] -14.5% | [5] -19.4% | [6] -67.7%

C=CCOC(=O)c1c(Cl)c(Cl)c(Cl)c(Cl)c1C(=O)O
inactive: [1] 18.4% | [2] 7.85% | [3] 29.1% | [4] 25.9% | [5] 14.1% | [6] 23.9%

COc1cc(/C=C2/C(=O)N(c3ccccc3)N=C2C)cc(OC)c1OC
inactive: [1] 12.6% | [2] -3.4% | [3] 24.1% | [4] 2.5% | [5] 11.6% | [6] 17.9%

Cc1cc2nc(-c3ccccc3O)[nH]c2cc1C
inactive: [1] -14.2% | [2] -29.9% | [3] -5.25% | [4] 2.1% | [5] -29.6% | [6] 9.35%

N#CC(=Nc1ccccc1)c1cccc(Br)c1
inactive: [1] 34.5% | [2] 5.05% | [3] 18.9% | [4] 15.4% | [5] 21.4% | [6] 28.4%

O=[N+]([O-])c1ccc2nc(-c3ccccn3)c(-c3ccccn3)nc2c1
inactive: [1] 43.9% | [2] 18.4% | [3] 42.6% | [4] 18.1% | [5] 47.5% | [6] 41%

N/C(=N\N=C\c1c[nH]c2cc(C(F)(F)F)ccc2c1=O)NO
inactive: [1] -10.9% | [2] -7.45% | [3] 28.4% | [4] 11.1% | [5] 2.9% | [6] 2.25%

CC1CC[C@@]23CCC4(C)[C@@](C=CC5[C@@]6(C)CCC(=O)C(C)(C)C6CC[C@]54C)(OC2=O)[C@@H]3[C@H]1C (some centres not stated)
inactive: [1] -14.8% | [2] -17.6% | [3] -14.7% | [4] -15.1% | [5] -14.5% | [6] -8.15%

CN(/N=C/c1ccccn1)C1=NCCCCN1
inactive: [1] -33.5% | [2] 3.15% | [3] -23.1% | [4] 22.2% | [5] 8.9% | [6] -8.65%

COc1ccc(C(=O)/C(Br)=C\C(=O)O)cc1
inactive: [1] 16.8% | [2] 24.4% | [3] 5.4% | [4] 28.6% | [5] 23.9% | [6] 7%

CC(CCC(=O)O)[C@H]1CCC2[C@H]3C(CC(=O)[C@@]21C)[C@@]1(C)CCC(O)C[C@H]1C[C@@H]3O (some centres not stated)
inactive: [1] -7.75% | [2] -7.7% | [3] 5.9% | [4] -29.4% | [5] -17.1% | [6] -11.7%

NC(=O)c1ccc(Cl)cc1C(N)=O
inactive: [1] -6.55% | [2] 17.9% | [3] 7.1% | [4] -24.1% | [5] -0.05% | [6] -2.25%

CC(=O)OC1CC[C@@]2(C)C(CC[C@]3(C)C2CC=C2[C@@H]4C(C)[C@H](C)CCC4(C)CCC23C)[C@@]1(C)C(=O)O (some centres not stated)
inactive: [1] 1.05% | [2] 14.8% | [3] 16.4% | [4] 3.25% | [5] 48.1% | [6] 16.4%

CCOC(=O)C1Cc2cc(C)c(C)cc2N(C)C1=O (configuration not stated)
inactive: [1] 7.6% | [2] -10.2% | [3] 5.9% | [4] -22.5% | [5] 22.1% | [6] -3.6%

O=C(c1cccs1)N(C(=S)N1CCN(c2ccccc2)CC1)c1ccccc1
inactive: [1] -2.7% | [2] -11.1% | [3] 4.55% | [4] -7.8% | [5] -30.4% | [6] -4.3%

CN1CCCCC1C(O)CO (configuration not stated)
inactive: [1] 11.4% | [2] -5.7% | [3] -8.05% | [4] -47.4% | [5] -3.2% | [6] -27.1%

CC(=O)c1c(-c2ccc(Cl)cc2)c(C#N)c(=S)n(C2OC(CO)C(O)C(O)C2O)c1C (configuration not stated)
inactive: [1] -2.85% | [2] -6.3% | [3] 6.15% | [4] 14.8% | [5] -5.15% | [6] 12.2%

N#C/C(=N\NC(=O)c1ccncc1)c1ccc(Cl)cc1
inactive: [1] -3% | [2] 3.6% | [3] 3.75% | [4] -30.2% | [5] -9.75% | [6] 4.65%

COc1c([N+](=O)[O-])ccc(C(OC(C)=O)OC(C)=O)c1OC(C)=O
inactive: [1] 33.9% | [2] 23.1% | [3] 55.8% | [4] 2.35% | [5] 31.9% | [6] 29.4%

CC12CCC(=O)[C@@]1(C)CCCC2=O (some centres not stated)
inactive: [1] -13% | [2] 5% | [3] -23.1% | [4] 6.8% | [5] -6.9% | [6] 5.05%

CCOC(=O)/C(=C/c1ccc(C(=O)OC)cc1)N(CC)CC
inactive: [1] -26.5% | [2] -20.5% | [3] -12.1% | [4] 12.2% | [5] -20.1% | [6] -25.8%

CC1CC(C)NC(=O)N1 (configuration not stated)
inactive: [1] -13% | [2] 13.5% | [3] -13.9% | [4] 16.1% | [5] 15.8% | [6] 0.4%

Cc1ccc(N=Nc2c(O)ccc3n[nH]nc23)cc1
inactive: [1] 2.75% | [2] 0.2% | [3] 31.9% | [4] -46% | [5] 18.9% | [6] 6.95%

CCOC(=O)Oc1ccc(Cl)cc1Cl
inactive: [1] 3.2% | [2] 14.1% | [3] 2.55% | [4] 5.2% | [5] -4.4% | [6] -3.8%

C#CC(C)(C)OC(=O)Nc1ccc(Cl)cc1
inactive: [1] 27.4% | [2] 16.2% | [3] -0.35% | [4] -44.2% | [5] 7.9% | [6] 13.1%

CN=Cc1ccccc1O.CN=Cc1ccccc1O.[Cu+2]
inactive: [1] 6.55% | [2] -8.6% | [3] -10.9% | [4] -73.8% | [5] -2.5% | [6] 3.05%

CN1CCC(C(=O)NNc2ccccc2)CC1
inactive: [1] -12.1% | [2] -13.2% | [3] -3.75% | [4] 7.3% | [5] 0.1% | [6] 4.7%

COc1ccc(NS(=O)(=O)c2ccc(NCc3c4ccccc4nc4ccccc34)cc2)nn1
inactive: [1] -13.3% | [2] 8.2% | [3] 17.2% | [4] 29.7% | [5] -0.45% | [6] 18.5%

CC1(O)C=CC(=O)C=C1
inactive: [1] 0.05% | [2] 6.75% | [3] -15.2% | [4] 1.95% | [5] -24.1% | [6] -7.6%

c1ccc(-c2nc3ccccc3nc2-c2ccc(-c3nc4ccccc4nc3-c3ccccc3)cc2)cc1
inactive: [1] 8.2% | [2] -0.6% | [3] -9% | [4] 4.6% | [5] 1.85% | [6] -18.8%

CN(C)c1ccc(/C=c2\[nH]c(=O)/c(=C\c3ccc(N(C)C)cc3)[nH]c2=O)cc1
inactive: [1] 4.3% | [2] 4.6% | [3] 12.2% | [4] 14.6% | [5] -8.55% | [6] 16.2%
